Laboratory results reported in PubChem BioAssay (NCATS).
Results filed as inconclusive are left out. Activity calls are given as the source filed them. Calls follow the shape of the dose curve; as a rule, active = well fitted cell-killing curve with a large enough effect; inconclusive = small, poorly fitted or top-dose-only effect, or effect the other way; inactive = flat fitted curve, though single readings scatter.

Each molecule was assayed on HeLa (assay: Primary qHTS to identify gynecologic anti-cancer compounds using libraries of approved drugs and bioactive compounds (AID 1345084; also: nearly all actives have a fitted effect of over 55% in size)). Settings: Gynecologic cancer cell panel viability, ATPlite luminescence, 48 h; series mostly up to 57.5 µM; activity change, negative = cytotoxicity: at the top concentration.
Description: National Center for Advancing Translational Sciences [NCATS] Assay Overview: Chemotherapeutic drug responses vary from cancer to cancer and from patient to patient. These variations could be caused by a number of factors including patient genomic background, tumor mutations, tumor heterogeneity, and aspects of drug treatment. Chemotherapeutic drug resistance is also a common issue and can lead to ineffective treatment and patient death. Here we have profiled the cell killing effects of thousands of compounds to characterize the responses in three gynecological cancers, identify cancer-selective compounds, and understand the diversity of responses to these compounds from pan-cancer suppressors to single cell line selective compounds. In this assay, we screened a 7,914 compound drug library that included approved drug and bioactive compounds in six ovarian, three cervical, and […] placental cancer cell lines using the ATPlite assay for cell viability. […] The cervical cancer cell lines included HeLa, Ca Ski, and C-33 A. The placental cancer cell lines included JEG-3. HEK 293T cells were used as the control cell line to determine the selectivity index. ATPlite is a luminescence based assay reliant on the conversion of a luciferase substrate to light in the presence of ATP. As a cytotoxic compound will suppress growth and decrease the number of cells, the concentration of ATP will decrease, and less light signal will be detected in the well.
Assay Protocol Summary: 1,000 cells in 4 uL of media were dispensed into white, solid bottom 1536-well plates using a Multidrop Combi (Thermo Scientific). The Assay plates were incubated for 16 hours at 37 C with 5% CO2 in assay plates, followed by the addition of 23 nL of DMSO or drug dissolved in DMSO. Each compound was assayed in five concentrations (0.092, 0.46, 2.3, 11.5, and 57.5 uM), using the automated Wako 1536 Pin Tool workstation and incubated at 37 C with 5% CO2 48 hours. 4 uL of ATPlite, the ATP monitoring reagent, was then added to the each well of the assay plates using the Multidrop Combi reagent dispenser followed by incubation for 15 minutes at room temperature. The resulting luminescence was measured using the ViewLux plate reader.
% is scaled to controls: 0 for no effect and ±100 for the full control effect; potency is read from the fitted curve at half-maximal effect.

SMILES | activity change, negative = cytotoxicity | Potency
CC(=O)[C@@]1(O)CC[C@H]2[C@@H]3CCC4=CC(=O)CC[C@]4(C)[C@H]3CC[C@@]21C | -4.67% (inactive) | –
NCCCNCCSP(=O)(O)O | 7.86% [at 11.6 µM] (inactive) | –
COc1cc(Cc2cnc(N)nc2N)cc(OC)c1OC | -0.0423% (inactive) | –
c1cnc(N2CCN(Cc3ccc4c(c3)OCO4)CC2)nc1 | 6.11% (inactive) | –
N[C@@H](COP(=O)(O)O)C(=O)O | -0.57% [at 25.3 µM] (inactive) | –
CCOC(=O)c1cnc2c(cnn2CC)c1NN=C(C)C | 16.3% (inactive) | –
Cc1nc2sccn2c(=O)c1CCN1CCC(=C(c2ccc(F)cc2)c2ccc(F)cc2)CC1 | -1.1% (inactive) | –
CN(C)[C@@H]1C(=O)C(C(N)=O)=C(O)[C@@]2(O)C(=O)C3=C(O)c4c(O)ccc(Cl)c4[C@@H](O)[C@H]3C[C@@H]12 | -0.0995% (inactive) | –
C[C@@H](O)[C@H]1C(=O)N2C(C(=O)O)=C(SCCN=CN)C[C@H]12 | -1.92% (inactive) | –
COC(=O)[C@@H](N)Cc1ccc(O)c(O)c1 | -0.342% (inactive) | –
CN1C[C@H](C(=O)N[C@]2(C)O[C@@]3(O)[C@@H]4CCCN4C(=O)[C@H](Cc4ccccc4)N3C2=O)C[C@@H]2c3cccc4[nH]cc(c34)C[C@H]21 | 1.84% (inactive) | –
CCN(Cc1ccncc1)C(=O)C(CO)c1ccccc1 (stereo not given) | -8.17% (inactive) | –
CNC1(C)C2CCC(C2)C1(C)C (stereo not given) | -1.6% (inactive) | –
Cc1scc2c1N(C(=O)CN1CCN(C)CC1)c1ccccc1NC2=O | 4.37% (inactive) | –
Cc1cccc(C)c1NC(=O)C(C)N (stereo not given) | 4.03% (inactive) | –
CN(C)CCCN1c2ccccc2Sc2ccccc21 | -0.647% (inactive) | –
OCCN1CCN(CCCN2c3ccccc3C=Cc3ccccc32)CC1 | -4.58% (inactive) | –
Cc1ccc(Cl)c(Nc2ccccc2C(=O)O)c1Cl | -13.4% (inactive) | –
CC(C)COCC(CN(Cc1ccccc1)c1ccccc1)N1CCCC1 (stereo not given) | -0.291% (inactive) | –
CN(C)C(=O)Oc1cccc([N+](C)(C)C)c1 | -2.76% (inactive) | –

SMILES | activity change, negative = cytotoxicity | Potency
COc1ccc2c(c1OC)C(=O)O[C@@H]2[C@H]1c2c(cc3c(c2OC)OCO3)CCN1C | -1.46% (inactive) | –
Cc1nc2ccccn2c(=O)c1CCN1CCC(C(=O)c2ccc(F)cc2)CC1 | -15.6% (inactive) | –
c1ccc2c(c1)CCCC2C1=NCCN1 (stereo not given) | -5.41% (inactive) | –
NC/C=C/C(=O)O | 8.15% (inactive) | –
CCCN(CCC)C(=O)C(CCC(=O)O)NC(=O)c1ccccc1 (stereo not given) | 11.2% (inactive) | –
CNCCCN1c2ccccc2CCc2ccccc21 | -0.874% (inactive) | –
C(=C\c1ccccc1)/CN1CCN(C(c2ccccc2)c2ccccc2)CC1 | 1.14% (inactive) | –
C[n+]1cc2c3c(ccc2c2ccc4cc5c(cc4c21)OCO5)OCO3 | – | 8.91 µM (active)
CCn1nc(C(=O)O)c(=O)c2cc3c(cc21)OCO3 | 20.5% (inactive) | –
CC(=O)[C@]1(O)Cc2c(O)c3c(c(O)c2[C@@H](O[C@H]2C[C@H](N)[C@H](O)[C@H](C)O2)C1)C(=O)c1ccccc1C3=O | – | 7.08 µM (active)
Nc1nc(N)c2nc(-c3ccccc3)c(N)nc2n1 | -6.67% (inactive) | –
NC(=O)N1c2ccccc2C=Cc2ccccc21 | 1.78% (inactive) | –
CC(C)(C)NCC(O)c1cc(O)cc(O)c1 (stereo not given) | -5.98% (inactive) | –
CC(C)(C)c1ccc(C(=O)CCCN2CCC(OC(c3ccccc3)c3ccccc3)CC2)cc1 | -4.21% (inactive) | –
CCCCNc1c(C(=O)OCC)c(C)nc2c1cnn2CC | -10.9% (inactive) | –
CC(C)NNC(=O)c1ccncc1 | 19% (inactive) | –
CCn1ccnc1CC1COc2ccccc2O1 (stereo not given) | -7.09% (inactive) | –
CCN1CCc2nc(N)oc2CC1 | 0.987% (inactive) | –
NC1=NCC2c3ccccc3Cc3ccccc3N12 (stereo not given) | -18.7% (inactive) | –
CC(N=C(NC#N)Nc1ccncc1)C(C)(C)C (stereo not given) | -2.19% (inactive) | –
